Data as given in PubChem BioAssay (EPA / NIEHS).
Where “and” joins values, the source holds several entries; their conditions need not be identical. Identical values can stand only once. Where a structure was tested more than once in an assay, its records may differ in their call. Calls of active or inactive are those of the source. How the source made its calls: active means hit-call score of the fitted dose curve at least 0.9, where 1 is the maximum; inactive means score below 0.9.

Read-out: Macrophage colony-stimulating factor (MCSF), CSF1 (gene 1435)
Test: BSK_LPS_MCSF: BioMAP Diversity Plus: LPS Assay for Macrophage colony-stimulating factor (MCSF) Biomarker Activity (AID 2283083)
Conditions: primary human HUVEC with PBMC; actives raise or lower the signal
Procedure: BSK_LPS is a cell-based, multiplexed-readout assay that uses umbilical vein endothelium and peripheral blood mononuclear cells, a human vascular primary cell co-culture, with measurements taken at 24 hours after chemical dosing in a 96-well plate.BSK_LPS_MCSF is an assay component measured in the BSK_LPS assay. It measures M-CSF antibody related to regulation of gene expression using ELISA technology.Data from the assay component BSK_LPS_MCSF was analyzed into 1 assay endpoint. This assay endpoint, BSK_LPS_MCSF, was analyzed with bidirectional fitting relative to DMSO as the negative control and baseline of activity. Using a type of binding reporter, gain or loss-of-signal activity can be used to understand changes in the signaling as they relate to the gene CSF1. Furthermore, this assay endpoint can be referred to as a primary readout, because this assay has produced multiple assay endpoints where this one serves a signaling function. To generalize the intended target to other relatable targets, this assay endpoint is annotated to the cytokine intended target family, where the subfamily is colony stimulating factor.
The levels of cell surface (or secreted, indicated by the prefix "s") biomarker endpoints were measured by ELISA. Overt cytotoxicity to cells in confluent adherent cultures (all systems other than the BT system) was assessed by measuring total protein levels using sulforhodamine B (SRB) staining in parallel cultures at the time of biomarker measurements, indicated as SRB endpoints. For proliferation assays for adherent cell types, individual cell types are cultured at sub-confluence and relative cell numbers quantified by SRB staining at time points optimized for each system (48 h: 3C and CASM3C systems; 72 h: BT and HDF3CGF systems; 96 h: SAg system). SRB was performed by staining cells with 0.1% SRB after fixation with 10% TCA and reading wells at 560 nm.Viability and proliferation of PBMC (T cells) was quantified by Alamar Blue reduction for the SAg and BT systems. For PBMC viability (referred to as PBMC Cytotoxicity within the assay endpoint names), cells were plated (75,000/well in a 96-well plate) and then chemical samples added for 1 h before addition of activators, SEB and TSST-1 (20 ng/mL final concentration each). Cells were incubated for 90 h. Then, Alamar Blue (20 uL/well) (Invitrogen, Cat DAL1100) was added for 6 h, and the plates were read with a fluorescence microplate reader at 546/580 nm (excitation/emission). For PBMC proliferation, cells were plated and activated as above but incubated for only 16 h prior to addition of Alamar Blue. Plates were read after 6 h.

SMILES	outcome	AC50
O=[N+]([O-])c1ccc(O)cc1	inactive	
CC[C@H](c1ccc(O)cc1)[C@@H](CC)c1ccc(O)cc1		22.4 µM (active)
OCCC(F)(F)C(F)(F)C(F)(F)C(F)(F)C(F)(F)C(F)(F)C(F)(F)C(F)(F)F	inactive	43.2 µM (active) and 5.95 µM (active)
CCCCC(CC)COC(=O)CCCCC(=O)OCc1ccccc1 (stereo not given)	inactive	
CC[C@H](C)[C@@H](C(=O)O)n1sc2ccccc2c1=O	inactive	
ClC1=C(Cl)C(Cl)(Cl)C(Cl)=C1Cl		9.94 µM (active)
O=C(O)c1ccccc1C(c1ccc(O)cc1)c1ccc(O)cc1	inactive	
CCOC(=O)CC(O)(CC(=O)OCC)C(=O)OCC	inactive	
Cc1cc(CCN2CCN(c3nsc4ccccc34)CC2)cc2c1NC(=O)CC2(C)C		15.3 µM (active)
NC(=O)N(O)[C@@H]1C=C[C@H](Oc2cccc(Oc3ccc(F)cc3)c2)C1	inactive	
CN1CCC[C@H]1c1cccnc1	inactive	
CC(O)CO (stereo not given)	inactive	
CC(C)(C)c1cccc(C(C)(C)C)c1O	inactive	
O=c1c(-c2ccc(O)cc2)coc2cc(O)ccc12	inactive	
CCCOc1sc(C(=O)N2CCC(c3cc(CN)ccc3F)CC2)c(C)c1Br		10.7 µM (active)
C[C@@H]1C[C@H]2[C@@H]3CCC4=CC(=O)C=C[C@]4(C)[C@@]3(F)[C@@H](O)C[C@]2(C)[C@@]1(O)C(=O)COP(=O)(O)O	inactive	
OC1CCC(C2CCCCC2)CC1 (stereo not given)	inactive	
CCN(CC)CCNc1ccc(CNC=O)c2sc3ccc(OC)cc3c(=O)c12		20 µM (active)
CC(C)(C)c1cc(C(C)(C)C)c(O)c(C(C)(C)C)c1	inactive	
Cc1cc(C)c(O)c(C)c1	inactive	

SMILES	outcome	AC50
C=C(C)C(=O)OCCC(F)(F)C(F)(F)C(F)(F)C(F)(F)C(F)(F)C(F)(F)F	inactive	
NC(=O)N1C(=O)C(C(=O)c2cc(Cl)cs2)c2cc(F)c(Cl)cc21 (stereo not given)	inactive	
CCCCCCCCCCCCCCCS(=O)(=O)Oc1ccccc1	inactive	
CC(=O)CC(C)(C)O	inactive	
O=C(OCCOCCOC(=O)c1ccccc1)c1ccccc1	inactive	
CCCCCCC(=O)O	inactive	
CC1=C(/C=C/C(C)=C/C=C/C(C)=C/C(=O)O)C(C)(C)CCC1		4.31 µM (active)
CC(C)CCCCCCOC(=O)CCCCC(=O)OCCCCCCC(C)C	inactive	
CCc1nn(C2CCCCC2)c2cc(C3(C#N)CCC(C(=O)O)CC3)ccc12 (stereo not given)		1.85 µM (active)
Oc1cccc(O)c1	inactive	
CCC(C)(C)C1CCC(O)CC1 (stereo not given)	inactive	
CCCCCCCCCCCCCC[N+](C)(C)C		5.39 µM (active)
c1ccc2c(c1)ccc1ccccc12	inactive	
CCCCCCCCOC(=O)CCCCCCCCC(=O)OCCCCCCCC	inactive	
C#C[C@]1(O)CC[C@H]2[C@@H]3CCC4=CC(=O)CC[C@@H]4[C@H]3CC[C@@]21C		6.38 µM (active)
c1ccc2c(c1)Cc1ccccc1-2	inactive	
CCCCCCCCCCCCc1ccccc1S(=O)(=O)O	inactive	
Nc1cccc2c(N)cccc12	inactive	
CCCCCCCC(=O)O	inactive	
